Growth data for twelve molecules are collected here from PubChem BioAssay (NCI).

About 83,000 compounds went through this panel and 20% of them were active in at least one assay; those are over-represented in the sample as a whole.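 For each line, cells grew in 96-well plates with the test compound present at a single concentration for 48 hours.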 Values without a mark were called inactive. Active and inactive are the calls of the source. Rule for the calls: active = growth percent below 10; inactive = the rest.

This assay has as its system HS 578T breast. Briefly: NCI-60 one-dose screen, 48 h (100 = growth as untreated, 0 = no growth, -100 = all killed). The settings on record: 10 µM.
Take `C#CCNC(=O)CCC(=O)OC[C@]12CC[C@@H](C(=C)C)[C@@H]1C1CC[C@@H]3[C@@]4(C)CCCNC(C)(C)[C@@H]4CC[C@@]3(C)[C@]1(C)CC2` (some centres not stated): the growth is 14.4%. With `Cc1ccc(-c2nc(Nc3ccc(S(N)(=O)=O)cc3)c3ccccc3n2)cc1`, the growth was 90.1%.

In the case of `N#Cc1ccc(-c2nn(-c3ccc(C(=O)O)cc3)cc2CNc2cccc(Br)c2)cc1`, the growth was 52.6%. Then `Cc1noc2c(Cc3ccc([N+](=O)[O-])cc3)nn(CC(=O)N/N=C/c3ccc(Br)cc3)c(=O)c12`, with 41.5%; and `Cc1ccc(/C=C/C(=O)c2ccc(NC(=O)CSc3nnc(-c4c[nH]c5ccccc45)n3-c3ccccc3)cc2)c(C)c1`, with 67.8%. As for `O=C1c2ccccc2C(=O)c2c1c(C(=O)c1ccc(Cl)cc1)n1c2ccc2c3ccccc3ccc21`, the growth is 93.2%. For the molecule `COc1ccc(C(=O)Nc2sc3c(c2C#N)CCC(=O)C3)cc1C(F)(F)F`, the growth is -11.7% (active).

For the molecule `COc1ccc(C2NC(=S)NC(C)=C2C(=O)OC(C)C)cc1OC` (configuration not stated), the growth was 89.8%. Take `COc1ccc(OC)c(/C=N/NC(=O)c2ccc3nc(-c4ccc(Cl)cc4)[nH]c3c2)c1`: the growth was 51.2%. Consider `Nc1nc(Nc2ccc(Cl)cc2)n(Cc2cccc(Br)c2)n1`, for which the growth was -25.9% (active).

In the case of `O=C(CSc1nnc(-c2ccc3nc(-c4ccc(Cl)cc4)[nH]c3c2)o1)Nc1ccc(Br)cc1`, the growth was -16.5% (active). Then `COc1cc2c(cc1OC)CN(CCCCOc1cc(O)c3c(=O)cc(-c4ccccc4)oc3c1)CC2`, with 74.2%.
